Measured values from PubChem BioAssay (NCI).
The panel holds about 79,000 compounds, 15% with a hit somewhere; the sample as a whole holds those more often. Unmarked numbers belong to inactive results. Active and inactive are the calls of the source. No stated cut-off is given here; in the data, active means growth inhibition above about 70%; inactive means the rest.

Assay: NCI Yeast Anticancer Drug Screen. Data for the rad14 strain (AID 159);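 further: 0% = growth of vehicle-treated control cultures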
Settings: S. cerevisiae rad14 strain growth inhibition, active compounds read high
Experimental: Growth inhibition of yeast strains with defined genetic alterations is measured as a screen for potential anti-cancer activity. Selected strains with alterations in DNA damage repair or cell cycle control were exposed to compounds and growth inhibition was measured relative to vehicle treated controls. The strain used in this assay is rad14

| Structure (SMILES) | growth inhibition (at 1.2 µM) [%] | growth inhibition (at 3.7 µM) [%] | growth inhibition (at 11.0 µM) | growth inhibition (at 33.0 µM) | growth inhibition (at 100.0 µM) |
| --- | --- | --- | --- | --- | --- |
| CCOC(=O)Nc1ccc2c(c1)Cc1ccccc1-2 | 0 | -8 | 1% | 1% | 3% |
| CCc1[nH]nc(C(N)=O)c1N=NN(C)C | -1 | -3 | 3% | 13% | 41% |
| Cc1ccc(S(=O)(=O)N/N=C/C2(c3ccccc3)c3ccccc3-c3ccccc32)cc1 | 9 | 9 | 45% | 86% (active) | 86% (active) |
| CN(Cc1cnc2nc(N)nc(N)c2n1)c1ccc(C(=O)NC(CCC(=O)O)C(=O)O)c2ccccc12 (stereo not given) | -2 | 11 | 49% | 82% (active) | 91% (active) |
| CN(C)c1ccc(/C=C/c2ccnc3ccccc23)cc1N | -7 | -7 | -8% | 3% | 17% |
| Clc1cc(-c2ccccc2)nc2ccccc12 | 1 | 2 | 1% | 46% | 91% (active) |
| COC(=O)/C=C1/OC(c2ccc(Br)cc2)=C(Br)C1=O | -4 | -16 | -15% | -21% | 78% (active) |
| C=Cc1cnc([N+](=O)[O-])n1C | -1 | 25 | 76% (active) | 96% (active) | 98% (active) |
